Experimental data as given in PubChem BioAssay (EPA / NIEHS).
The source made the active and inactive calls. Rule for the calls: active = hit-call score of the fitted dose curve at least 0.9, where 1 is the maximum; inactive = score below 0.9.

Assay: ATG_GLI_CIS: Attagene CIS-FACTORIAL HepG2 Assay for human Zinc Finger Protein GLI1 (AID 2282945)
Settings: HepG2, Attagene cis-factorial reporter mRNA, GLI element; actives raise or lower the signal
Experimental: ATG_CIS is a cell-based, multiplexed-readout assay that uses HepG2, a human liver cell line, with measurements taken at 24 hours after chemical dosing in a 24-well plate.ATG_GLI_CIS is one of 52 assay component(s) measured or calculated from the ATG_CIS assay. It is designed to make measurements of mRNA induction, a form of inducible reporter, as detected with fluorescence intensity signals by Reverse transcription polymerase chain reaction (RT-PCR) and Capillary electrophoresis technology.Data from the assay component ATG_GLI_CIS was analyzed into 1 assay endpoint. This assay endpoint, ATG_GLI_CIS, was analyzed with bidirectional fitting relative to DMSO as the negative control and baseline of activity. Using a type of inducible reporter, measures of mRNA for gain or loss-of-signal activity can be used to understand the reporter gene at the transcription factor-level as they relate to the gene GLI1. Furthermore, this assay endpoint can be referred to as a primary readout, because this assay has produced multiple assay endpoints where this one serves a reporter gene function. To generalize the intended target to other relatable targets, this assay endpoint is annotated to the dna binding intended target family, where the subfamily is zinc finger.
Human liver HepG2 cells are transiently transfected with multiple reporter transcription units (MRTUs) in 6-well plates using FuGene 6 reagent (Roche; 3 ml FuGene/1 mg DNA). The MRTU constructs are regulated by a cis-regulating element (promoter). […] A major difference between the CIS and TRANS system is that in CIS activities of endogenous TFs are measured, whereas the TRANS assay evaluates changes in activities of exogenous, chimeric NR-Gal4 proteins. […] At the end of 24 hour incubation, total RNA was isolated using TriZol reagent (Invitrogen). The isolated RNA is then reverse-transcribed using oligo(dT) primer and Mo-MLV reverse transcriptase (Invitrogen) with DNAse I (Ambion) treatment for 30 min. The one-tenth of the produced cDNA was amplified by PCR using Taq DNA polymerase (Invitrogen) and two reporter sequence-specific primers. The PCR products were fluorescently labeled by primer extension with 6-arboxyfluorescein (6-FAM) 5'-labeled reporter sequence-specific primer (2 min at 95 C, 20 s at 68 C and 10 min at 72 C) and these products were digested with 5U of HpaI (New England Biolabs) for 2h at 37 C. The fragments were purified using Qiaquick PCR columns (Qiagen), analyzed on an ABI 3130xL genetic analyzer (Applied Biosystems) with peak positions identified by using a set of X-rhodamine (ROX)-labeled MapMarker1000 molecular weight standards (BioVentures). The raw capillary electrophoresis data was processed using Attagraph software (Attagene).

Compound | outcome | AC50
CC(O)CN(CC(C)O)CC(C)O (stereo not given) | inactive | –
NNc1ccccc1 | inactive | –
COC(C)(C)CCC[C@H](C)C/C=C/C(C)=C/C(=O)OC(C)C | – | 145 µM (active)
O=c1[nH]c(Cl)c(Cl)cc1Cl | inactive | –
CCN(CC)C(=S)S | inactive | –
C[N+](C)=CCl | inactive | –
C=COCCCl | inactive | –
N#CC(c1ccccc1)c1ccccc1 | inactive | –
O=c1c2ccccc2c(=O)c2c1cc(Cl)c1[nH]c3c([nH]c12)c(Cl)cc1c(=O)c2ccccc2c(=O)c13 | inactive | –
COc1cc(OC)nc(Oc2cccc(Oc3nc(OC)cc(OC)n3)c2C(=O)O)n1 | inactive | –
COc1ccc(CO)cc1 | inactive | –
O=C(O)CCl | inactive | –
CCc1cccc(C)c1N(C(=O)CCl)[C@@H](C)COC | inactive | –
CCCC=NO | inactive | –
C=C(Cl)Cl | inactive | –
BrCBr | inactive | –
O=[N+]([O-])c1ccc(Cl)cc1 | inactive | –
CC=Cc1ccc2c(c1)OCO2 | inactive | –
Nc1ccc(-c2ccc(N)c(N)c2)cc1N | inactive | –
c1ccc(P(c2ccccc2)c2ccccc2)cc1 | inactive | –

Compound | outcome | AC50
O=C(CCN1CC1)OCC(CO)(COC(=O)CCN1CC1)COC(=O)CCN1CC1 | inactive | –
O=C1Nc2ccc(Cl)cc2C(c2ccccc2)=NC1O (stereo not given) | inactive | –
CCC[N+](=O)[O-] | inactive | –
CSc1nc(N=[N+]=[N-])nc(NC(C)C)n1 | inactive | –
O=S(=O)(c1ccccc1)c1ccccc1 | inactive | –
COCC(=O)N(c1c(C)cccc1C)N1CCOC1=O | inactive | –
CCCOC(=O)c1ccccc1C(=O)OCCC | inactive | –
CCCCCCCCCCCCCCCC[N+](C)(C)C | inactive | –
SCc1ccco1 | inactive | –
N#Cc1cc(I)c(O)c(I)c1 | inactive | –
C#CC1(O)CCCCC1 | inactive | –
CCC(C)(C)O | inactive | –
C=CC(=O)OCCO | inactive | –
CCCCCCCCCCCC#N | – | 163 µM (active)
ClC1=C(Cl)[C@]2(Cl)[C@@H]3[C@@H](Cl)[C@H](Cl)C[C@@H]3[C@@]1(Cl)C2(Cl)Cl | inactive | –
CCNCC | inactive | –
O=[N+]([O-])O | inactive | –
C=CCc1ccc(OC(=O)Cc2ccccc2)c(OC)c1 | inactive | –
CCOC(=O)NC(=S)Nc1ccccc1NC(=S)NC(=O)OCC | inactive | –
CC(C)c1ccc(O)cc1 | inactive | –
